Experimental data taken from publication PMC13541613, “GHT-SELEX demonstrates unexpectedly high intrinsic sequence specificity and complex DNA binding of many human transcription factors”.

Key:
Test in all cases: HT-SELEX; 20 mM HEPES pH 7, 140 mM KCl, 5 mM NaCl, 1 mM K2HPO4, 2 mM MgSO4, 100 uM EGTA, ZnSO4, 0.1% Tween20; room temperature, 1 h; high values mean tight binding
Conditions in all cases: protein: ivt; tags: eGFP (N-terminal); dsDNA, one strand shown
ZNF721 full-length = ZNF721 full-length (Homo sapiens, UniProt Q8TF20-2 1-923)
Procedure, shortened: (§1)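 In HEPES/KCl low-stringency buffer with Tween20, a bead-immobilised tagged transcription factor (full-length or DNA-binding-domain fragment, from HEK293 lysate or cell-free extract) was incubated with a randomized 40-base DNA library for 1 h at room temperature. DNA retained after washing was heat-eluted, amplified by PCR over successive cycles and Illumina-sequenced, giving ~3 million 60 bp reads per sample. The reported binding signal, a relative k-mer count in those selected reads, rises with tighter binding.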

ZNF721 DBD1 = ZNF721 DBD1 (Homo sapiens, UniProt Q8TF20-2 29-461)
Procedure, shortened: as §1

ZNF721 DBD2 = ZNF721 DBD2 (Homo sapiens, UniProt Q8TF20-2 395-923)
Procedure, shortened: as §1

Sequence of ZNF721 full-length (Q8TF20 other isoform, or with tags, fused parts or gaps): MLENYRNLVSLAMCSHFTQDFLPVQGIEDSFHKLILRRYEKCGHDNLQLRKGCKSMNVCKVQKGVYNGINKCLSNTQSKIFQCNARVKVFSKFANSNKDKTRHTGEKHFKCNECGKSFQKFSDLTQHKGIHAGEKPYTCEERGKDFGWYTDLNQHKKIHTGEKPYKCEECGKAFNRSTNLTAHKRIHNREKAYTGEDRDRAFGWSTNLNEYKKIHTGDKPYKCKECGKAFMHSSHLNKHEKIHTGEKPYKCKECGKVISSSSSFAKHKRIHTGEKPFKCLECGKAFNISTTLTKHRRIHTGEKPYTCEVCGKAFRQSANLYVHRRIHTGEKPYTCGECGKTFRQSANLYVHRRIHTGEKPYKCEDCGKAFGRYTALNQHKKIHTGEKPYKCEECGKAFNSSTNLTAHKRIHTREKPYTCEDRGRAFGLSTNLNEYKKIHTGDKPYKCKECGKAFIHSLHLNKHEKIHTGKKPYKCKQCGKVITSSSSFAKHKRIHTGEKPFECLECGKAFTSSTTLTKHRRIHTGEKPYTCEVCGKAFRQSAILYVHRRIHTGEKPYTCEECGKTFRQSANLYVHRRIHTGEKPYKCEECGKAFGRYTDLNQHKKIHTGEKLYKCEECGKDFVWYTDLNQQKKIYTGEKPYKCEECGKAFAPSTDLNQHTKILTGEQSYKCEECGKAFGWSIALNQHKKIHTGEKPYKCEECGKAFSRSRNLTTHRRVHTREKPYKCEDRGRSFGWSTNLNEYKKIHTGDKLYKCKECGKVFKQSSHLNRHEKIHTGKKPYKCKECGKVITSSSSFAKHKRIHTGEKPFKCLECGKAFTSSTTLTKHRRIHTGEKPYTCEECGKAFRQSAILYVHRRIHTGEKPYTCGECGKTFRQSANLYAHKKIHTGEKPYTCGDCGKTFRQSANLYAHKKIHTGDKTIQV
Sequence of ZNF721 DBD1 (Q8TF20 17-449): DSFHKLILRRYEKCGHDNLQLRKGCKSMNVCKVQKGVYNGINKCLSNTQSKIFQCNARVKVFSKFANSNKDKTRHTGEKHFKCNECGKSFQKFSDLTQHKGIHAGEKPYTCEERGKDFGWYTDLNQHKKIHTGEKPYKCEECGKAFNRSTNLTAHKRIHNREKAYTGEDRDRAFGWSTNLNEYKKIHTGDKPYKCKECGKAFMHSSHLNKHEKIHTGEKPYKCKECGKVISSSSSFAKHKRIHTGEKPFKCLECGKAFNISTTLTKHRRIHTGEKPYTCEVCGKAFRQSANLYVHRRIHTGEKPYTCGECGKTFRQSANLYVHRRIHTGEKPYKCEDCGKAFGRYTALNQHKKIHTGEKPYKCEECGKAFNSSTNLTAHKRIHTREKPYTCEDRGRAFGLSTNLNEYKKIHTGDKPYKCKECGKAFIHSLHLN
Sequence of ZNF721 DBD2 (Q8TF20 383-911): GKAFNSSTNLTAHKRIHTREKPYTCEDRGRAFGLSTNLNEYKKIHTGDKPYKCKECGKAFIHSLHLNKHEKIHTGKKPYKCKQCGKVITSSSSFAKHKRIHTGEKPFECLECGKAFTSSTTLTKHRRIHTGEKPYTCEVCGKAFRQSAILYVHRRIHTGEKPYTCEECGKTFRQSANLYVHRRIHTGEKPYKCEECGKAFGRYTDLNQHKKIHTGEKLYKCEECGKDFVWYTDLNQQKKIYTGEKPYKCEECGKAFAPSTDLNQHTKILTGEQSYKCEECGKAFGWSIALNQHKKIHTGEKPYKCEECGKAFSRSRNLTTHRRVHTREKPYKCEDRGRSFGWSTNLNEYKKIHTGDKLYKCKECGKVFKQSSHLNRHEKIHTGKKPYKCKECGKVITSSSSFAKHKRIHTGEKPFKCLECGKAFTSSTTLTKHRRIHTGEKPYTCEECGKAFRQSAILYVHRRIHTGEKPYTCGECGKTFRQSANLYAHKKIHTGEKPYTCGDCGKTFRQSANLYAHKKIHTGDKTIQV

Row | Sequence | binding signal (ZNF721 full-length) [relative 10-mer count] | binding signal (ZNF721 DBD1) [relative 10-mer count] | binding signal (ZNF721 DBD2) [relative 10-mer count]
1 | ACTTCATACC | 0.377 | 0.502 | –
2 | ATGTATGAAG | 0.263 | 0.279 | –
3 | CTTCATACCC | 0.221 | 0.363 | –
4 | AGGTATGAAG | 0.192 | 0.217 | –
5 | CCCCGACCCC | 0.24 | 0.00789 | –
6 | CCCAGCCCCC | 0.163 | 0.00518 | –
7 | CCCGCACCCC | 0.193 | 0.00784 | –
8 | ACTTCATACT | 0.154 | 0.27 | –
9 | CGGTATGAAG | 0.108 | 0.15 | –
10 | AAGCGTACCC | 0.208 | 0.104 | 0.0138
11 | AGCTTCATAC | 0.196 | 0.296 | –
12 | CGCCGCCCCC | 0.138 | 0.00518 | –
13 | AGCTTCTTTC | 0.151 | 0.125 | –
14 | GAAGCTATAC | 0.107 | 0.143 | –
15 | ATACACTTCA | 0.245 | 0.223 | –
16 | CGCCCCCCCC | 0.171 | 0.00527 | –
17 | CCCGCCCGCC | 0.128 | 0.0044 | –
18 | CCAGCCCCCC | 0.131 | 0.00316 | –
19 | ACCCGCCCCC | 0.153 | 0.005 | –
20 | CACCACCGCC | 0.103 | 0.00454 | 0.00324
21 | AACCCCCACC | 0.108 | 0.00495 | –
22 | AACCCACCCC | 0.143 | 0.00596 | –

Row | Sequence | binding signal (ZNF721 full-length) [relative 10-mer count] | binding signal (ZNF721 DBD1) [relative 10-mer count] | binding signal (ZNF721 DBD2) [relative 10-mer count]
23 | CCCCGGCCCC | 0.12 | 0.00358 | –
24 | CCCCTCCCCA | 0.188 | 0.00734 | 0.00455
25 | AAGAAGCTAT | 0.144 | 0.16 | –
26 | CTCCGCCCCC | 0.11 | 0.00537 | –
27 | CCCCTGCCCC | 0.217 | 0.00734 | –
28 | ACTTCATACA | 0.358 | 0.393 | –
29 | CTTCATACCA | 0.116 | 0.165 | –
30 | AAAGCTATAC | 0.183 | 0.0924 | –
31 | AAGCTATACC | 0.227 | 0.155 | –
32 | AGTATGAAGC | 0.167 | 0.232 | –
33 | CCCGCTCCCC | 0.13 | 0.00527 | –
34 | CCCGCGCCCC | 0.146 | 0.00505 | 0.0018
35 | GCTTCATACC | 0.229 | 0.354 | –
36 | GAAGTGTATC | 0.279 | 0.247 | –
37 | ATGAAGTGTA | 0.376 | 0.432 | –
38 | AAAAGCTATA | 0.177 | 0.0882 | –
39 | CCCCCGGCCC | 0.102 | 0.00394 | –
40 | CCCCCCCCCC | 0.116 | 0.00358 | –
41 | AAAGCAGCGT | 0.371 | 0.00115 | 0.512
42 | CCCTACCCCA | 0.11 | 0.00491 | 0.00395
43 | CCCCTCCCCC | 0.337 | 0.0145 | 0.00443
44 | AAAAAAAAAA | 0.186 | 0.0189 | 0.0538

Row | Sequence | binding signal (ZNF721 full-length) [relative 10-mer count] | binding signal (ZNF721 DBD1) [relative 10-mer count] | binding signal (ZNF721 DBD2) [relative 10-mer count]
45 | CCCCCTCCAC | 0.179 | 0.00908 | 0.00479
46 | AAAGAAGCGT | 0.12 | 0.0739 | 0.00348
47 | CCGACCCACC | 0.115 | 0.00367 | 0.00467
48 | CCCACCGTCC | 0.105 | 0.00449 | 0.00395
49 | CCCTCCCCCA | 0.192 | 0.00881 | 0.00839
50 | CCCCCACCAA | 0.115 | 0.00431 | 0.00443
51 | GGTGGTGGGA | 0.157 | 0.00784 | 0.00455
52 | CCACCCCGAC | 0.136 | 0.00404 | 0.0024
53 | CCCCACCCTC | 0.21 | 0.00986 | 0.00599
54 | CACCAACCCC | 0.123 | 0.00404 | 0.00407
55 | AGCATCCCCA | 0.136 | 0.0121 | 0.0674
56 | AGGGGGGAGG | 0.149 | 0.00789 | 0.00384
57 | CCGCGCCCCC | 0.115 | 0.00427 | 0.0018
58 | ACCCCCCTCC | 0.142 | 0.00624 | 0.00336
59 | AGTGTTTCCA | 0.13 | 0.0113 | 0.284
60 | CCTCCTCCCC | 0.169 | 0.00881 | 0.00527
61 | CCAACCACCC | 0.175 | 0.00624 | 0.00312
62 | CCCTCCCCTC | 0.142 | 0.00679 | 0.0129
63 | ACCACCCCCC | 0.211 | 0.00771 | 0.00288
64 | CCCCCCGCCA | 0.113 | 0.00445 | 0.00372
65 | CACCACACCC | 0.12 | 0.00486 | 0.00336
66 | CCCACTCCCC | 0.155 | 0.00656 | 0.00372
